Among all 1,100 compounds or so, about 760 (69%) were called active. The rule behind the calls is not given here. The set was probably picked from earlier hits. The list shows a part of the results.
Assay: M. tuberculosis growth inhibition, HTS (AID 1259417);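 note: bacteria grown with compound for 5 days at 37 °C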
Settings: stronger effect = higher value, concentration not given here
[1] = M. tuberculosis DsRed fluorescence growth inhibition
[2] = M. tuberculosis growth inhibition

Structure (SMILES)	inhibition [1]	inhibition [2] [%]
CC(C)N=c1cc2n(-c3ccc(Cl)cc3)c3ccccc3nc-2cc1Nc1ccc(Cl)cc1	100% (active)	99.5
O=C(CC12CC3CC(CC(C3)C1)C2)Nc1ccc2c(c1)OCCO2	40.1% (active)	16.6
O=C(COc1cccc2ccccc12)c1ccc(Cl)cc1	17% (active)	36.9
CCCCSc1ccc(NCCC(=O)c2ccco2)cc1	29.9% (active)	60.7
COc1cc(/C=C/c2ccc3c([N+](=O)[O-])cccc3n2)ccc1OCC(=O)O	89.6% (active)	92.7
O=C(Nc1nnc(-c2cc(Cl)ccc2Cl)o1)c1ccccc1F	59.5% (active)	79.5
c1ccc(CCNc2nc(-c3ccccn3)cs2)cc1	87.2% (active)	86.6
CC(C)(C)c1ccc(OCCN2C(=O)C(=O)c3cc(Br)ccc32)cc1	-0.55% (inactive)	-12
CCOC(=O)CSc1nnc2c3sc4nc(N5CCOCC5)c5c(c4c3ncn12)CC(C)(C)OC5	53.1% (active)	74.9
CCOc1ccc(-c2nnc(SCC(=O)Nc3cc(C)on3)o2)cc1	-1.63% (active)	32.7
OCCOCCNc1nc(Nc2cccc(F)c2)nc2c1cnn2-c1ccccc1	-4.23% (inactive)	4.68
CCOc1ccc(NC(=O)CSc2nnc(Cc3ccc(OC)cc3)o2)cc1	3.01% (inactive)	2.07
Cc1ccc(NC(=O)N2CCC(c3nc4c(nnn4Cc4cccc(Cl)c4)c(=O)[nH]3)CC2)cc1	97.3% (active)	99.6
O=C(Nc1ccc(-c2nc3ccccc3c(=O)o2)cc1)c1ccccc1I	78.1% (active)	85.2
Cn1c(Sc2ccc([N+](=O)[O-])c3cccnc23)nnc1-c1ccccc1	12% (inactive)	20.3
CCOC(=O)CSc1nnc(-c2ccc(OC)cc2OC)o1	42.1% (active)	70.4
CC(C)(C)c1ccc(OCCn2c(N)nc3ccccc32)cc1	70.4% (active)	90.4
CC1Cc2cc(-c3nn(-c4ccccc4)cc3C=C3SC(=S)NC3=O)ccc2O1 (stereo not given)	27% (active)	38.2
CCc1ccc(Nc2nnc(SCC(=O)Nc3cccnc3Cl)s2)cc1	7.74% (inactive)	23.1
CCCCNC(=O)Nc1nnc(-c2ccc(Cl)cc2)o1	14.7% (inactive)	4.64
CC(=O)Oc1cccc2ccc(C=Cc3cccc(Br)c3)nc12	87.4% (active)	84
COC(=O)COc1ccc2c(=O)c(-c3ccccc3Cl)coc2c1	74% (active)	94.8

Structure (SMILES)	inhibition [1]	inhibition [2] [%]
COc1ccc(-c2csc(-c3ccc(OC)c(OC)c3)n2)cc1C	1.2% (inactive)	-8.81
O=C(Nc1sc2c(c1C(=O)Nc1ccccc1)CCC2)c1cccc(Br)c1	0.927% (inactive)	-1.38
CCOC(=O)COc1ccc(C(=O)Nc2cccc(Cl)c2C)cc1	97.7% (active)	97.9
COC(=O)CSc1nnc(-c2ccc(OC)c(OC)c2)o1	79.2% (active)	92.4
CCCCOC(=O)CSc1nc(N)c(C#N)c(-c2ccc(OC)cc2)c1C#N	4.48% (active)	30.9
c1ccc(COc2ccccc2CNC23CC4CC(CC(C4)C2)C3)cc1	22.3% (inactive)	3.79
CC1CC(C)CN(C(=O)COC(=O)c2cc3ccccc3cc2O)C1 (stereo not given)	36.3% (active)	90.7
COc1ccc(-c2nsc(SCC(=O)NCC3CCCO3)n2)cc1 (stereo not given)	95.7% (active)	76.1
COc1cccc(NC(=O)c2c(NC(=O)c3cccc(C)c3)sc3c2CCC3)c1	-1.15% (inactive)	-10.7
CSc1ncnc2c1ncn2CC(=O)Nc1ccc(C)c(C)c1	32.5% (active)	19.8
COc1ccc(C(=O)CCN2CCCC(C)C2)cc1 (stereo not given)	13.2% (inactive)	13.2
COc1ccccc1OC(=O)c1sc2ccccc2c1Cl	17.3% (active)	53
COC(=O)COc1ccc(NC(=O)COc2ccc(C)cc2C)cc1	99.4% (active)	99.7
O=C(Nc1ccc(F)c(Cl)c1)C12CC3CCC(CC(C3)C1)C2	100% (active)	97.2
CCOC(=O)CSc1ncc(-c2cccc(Cl)c2)cn1	15% (active)	70.5
O=C(CC12CC3CC(CC(C3)C1)C2)Nc1ccc(Br)cc1	50.7% (active)	17.6
CCn1c(C=Cc2ccc([N+](=O)[O-])o2)nc2ccc(I)cc2c1=O	36.1% (active)	34.3
Cc1ccc(NC(=O)C(=O)NNC(=O)c2ccco2)cc1Cl	6.77% (inactive)	7.85
O=C(C=Cc1cccc(C(F)(F)F)c1)Nc1cccc(Br)c1	9.1% (inactive)	9.88
Cc1ccc(C)c(-c2nnc(NC(=O)C3CC3)o2)c1	51.8% (active)	83.4
Cc1cc(Nc2ccccc2)n(-c2nc3ccccc3[nH]2)n1	86.8% (active)	93.2
Cc1ccc(Cc2ccc(C(=O)Nc3ccc(C)c(C)c3)o2)cc1	99.7% (active)	99.7

Structure (SMILES)	inhibition [1]	inhibition [2] [%]
CCCOc1ccc(C2Oc3ccc(Br)cc3C=C2[N+](=O)[O-])cc1OC (stereo not given)	10.3% (active)	37.5
C/C=C/c1ccc(OCC(=O)OCc2csc(Nc3ccc(C)cc3)n2)c(OC)c1	0.924% (active)	37.2
O=C(NC(=S)N1CCCC1)c1ccc(-c2ccccc2)cc1	44.2% (active)	47
Cn1nc([N+](=O)[O-])nc1Sc1nnc(-c2cccnc2)o1	87.1% (active)	91.2
COc1cc(NC(=O)c2ccc3c(c2)OCCO3)ccc1NC(=O)c1ccccc1Cl	2.06% (inactive)	9.67
COc1ccc(Cl)cc1NC(=O)CC12CC3CC(CC(C3)C1)C2	10.7% (inactive)	2.06
O=C(CSc1nnc(-c2cccs2)o1)OC1CCCCC1	28.2% (active)	52.1
CN(C)c1ccc(Nc2ncnc3ccc(Br)cc23)cc1	100% (active)	99.4
COc1ccc(NC(=O)c2c(NC(=O)c3ccc([N+](=O)[O-])o3)sc3c2CCC3)cc1	96.5% (active)	96.2
CC(=NNc1nc(C)c(C)s1)c1ccc(Br)cc1	96.2% (active)	89.4
Cc1ccc(C(=O)Nc2nc(-c3ccccc3)c(-c3ccccc3)o2)cc1	80.4% (active)	65.6
COc1cc(OC)cc(C(=O)NC(=S)N2CCCCCC2)c1	3.24% (inactive)	-3.75
COc1ccc(Cl)cc1NC(=O)C(C)N1CCN(C/C=C/c2ccccc2)CC1 (stereo not given)	-0.555% (inactive)	-22.8
CSc1ccc(C(CC(=O)c2ccccc2)Nc2ccc(F)cc2)cc1 (stereo not given)	19.6% (inactive)	21.6
O=C(Oc1cccc2cccnc12)C(Cc1ccccc1)N1C(=O)C2C3CCC(C3)C2C1=O (stereo not given)	99.8% (active)	101
O=C(COc1ccc(-c2ccccc2)cc1)OC1CCCCC1	26.1% (active)	58.6
O=C(Nc1nc2c(s1)CCCC2)c1ccc(Br)s1	42.7% (active)	18.9
CNc1nc(SC)nc2ccsc12	99.7% (active)	98.9
O=C(Nc1ccc(C(F)(F)F)cc1)Nc1cccc(Cl)c1	99.7% (active)	100
CCn1c(CNc2ccc(F)cc2)nnc1SCC(=O)OC1CCCCC1	0.628% (inactive)	-6.89
O=C(COc1ccc(Cl)cc1)Nc1ccc(N2CCN(C(=O)c3ccco3)CC2)c(Cl)c1	0.893% (inactive)	-16.5
Cc1ccc(C(=O)Nc2ccc([N+](=O)[O-])cc2)s1	98.3% (active)	94.8

Structure (SMILES)	inhibition [1]	inhibition [2] [%]
O=C(Nc1nnc(-c2ccco2)o1)c1cccs1	17.8% (active)	40.1
CCc1ccc(-c2ccc(SCC(N)=O)nn2)cc1	20% (active)	41
Oc1ccccc1-c1n[nH]c(/C=C/c2ccc(Cl)cc2)n1	2.06% (inactive)	-29.9
Cc1ccc2nsnc2c1S(=O)(=O)Nc1cccc2cccnc12	100% (active)	99.4
COc1ccc(C(=O)N2N=C(c3ccccc3)CC2(O)C(F)(F)F)cc1 (stereo not given)	1.52% (inactive)	-2.76
Cc1ccc2c(c1)c1ncnc(N3CCc4ccccc4C3)c1n2C	99.1% (active)	100
COc1ccc(Nc2ccccc2N)cc1	96% (active)	97.4
Cc1ccc(-c2nc(NC(=O)CO)cs2)cc1	99.1% (active)	100
C=CCn1c(-c2cccs2)nc2ccccc21	97.1% (active)	100
Cc1sc(NC(=O)c2cc3ccccc3oc2=O)c(C(=O)OC(C)C)c1C	6.18% (inactive)	28.3
CCCCCn1c(NCc2ccc(N(C)C)cc2)nc2ccccc21	-0.00251% (inactive)	-15.7
Cc1ccc(Nc2nc(NCc3ccco3)c3ccccc3n2)cc1	69% (active)	45.4
CC(=N/N=C1\NC(=O)C(Cc2ccc(Cl)cc2)S1)c1ccc(F)cc1 (stereo not given)	5% (inactive)	-11.9
Cc1ccc2nc(NNC(=O)c3cc4ccccc4oc3=O)sc2c1	-1.04% (inactive)	10.6
CC(C)(C)c1ccc(C(=O)Nc2sc3c(c2C(=O)NCC2CCCO2)CCCC3)cc1 (stereo not given)	12.8% (inactive)	-13.4
O=C(Nc1cccc(Cl)c1)c1cc(Br)ccc1Cl	76.3% (active)	46.1
CC1CCN(C(=S)NC(=O)c2ccc(Cl)cc2)CC1	24.6% (active)	49.7
Cc1cc(C(C)(C)C)ccc1OCCOCCn1ccnc1	99.2% (active)	100
CCCc1cc2c(=O)c(-c3ccc4c(c3)OCCCO4)coc2cc1OCC(=O)OCC	62.8% (active)	59.1
